Assay results reported in PubChem BioAssay (NCI).
About 83,000 compounds went through this panel and 20% of them were active in at least one assay; those are over-represented in the sample as a whole.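 Values shown are percent growth following 48 h exposure of cells in 96-well plates to a single concentration of compound; below 10 was considered active.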 Unmarked numbers belong to inactive results. The source made the active and inactive calls.

What was measured:
Experiment in all cases: NCI-60 one-dose screen, 48 h (100 = growth as untreated, 0 = no growth, -100 = all killed)
Details in all cases: 10 µM unless noted
NCI-H23 lung = test system: NCI-H23 lung
NCI-H226 lung = test system: NCI-H226 lung
NCI-H322M lung = test system: NCI-H322M lung
HOP-62 NSCLC = test system: HOP-62 NSCLC
NCI-H460 lung = test system: NCI-H460 lung
HOP-92 NSCLC = test system: HOP-92 NSCLC
A549/ATCC NSCLC = test system: A549/ATCC NSCLC
786-0 renal = test system: 786-0 renal
COLO 205 colon = test system: COLO 205 colon
DU-145 prostate = test system: DU-145 prostate
K-562 leukemia = test system: K-562 leukemia
MALME-3M melanoma = test system: MALME-3M melanoma
MDA-MB-231 breast = test system: MDA-MB-231 breast
RXF 393 renal = test system: RXF 393 renal
SF-268 CNS = test system: SF-268 CNS
SF-295 CNS = test system: SF-295 CNS
SF-539 CNS = test system: SF-539 CNS
M14 melanoma = test system: M14 melanoma
UACC-257 melanoma = test system: UACC-257 melanoma

Row | SMILES | growth (NCI-H23 lung) | growth (NCI-H226 lung) | growth (NCI-H322M lung) | growth (HOP-62 NSCLC) | growth (NCI-H460 lung) | growth (HOP-92 NSCLC) | growth (A549/ATCC NSCLC) | growth (786-0 renal) | growth (COLO 205 colon) | growth (DU-145 prostate) | growth (K-562 leukemia) | growth (MALME-3M melanoma) | growth (MDA-MB-231 breast) | growth (RXF 393 renal) | growth (SF-268 CNS) | growth (SF-295 CNS) | growth (SF-539 CNS) | growth (M14 melanoma) | growth (UACC-257 melanoma)
1 | O=C1/C(=C/c2ccc(F)cc2)Cc2ccccc21 | 99.7% | 94.2% | 95.2% | 96.2% | 103% | 80.4% | 91.7% | 96% | 115% | 104% | 110% | 107% | 107% | 99.6% | 110% | 90.8% | 107% | 103% | –
2 | CC(C)CNc1nc(N=[N+]=[N-])nc(NCC(C)C)n1 | 59.9% [100 µM] | 75.8% [100 µM] | 92.5% [100 µM] | 84.1% [100 µM] | 68.8% [100 µM] | -6.14% [100 µM] (active) | 56.3% [100 µM] | 55.5% [100 µM] | 99.2% [100 µM] | 80.1% [100 µM] | 33.5% [100 µM] | 72.7% [100 µM] | 48.5% [100 µM] | 70.8% [100 µM] | 63.3% [100 µM] | 36.5% [100 µM] | – | 57.7% [100 µM] | 62.7% [100 µM]
3 | CCCCOP(=O)(OCCCC)C(C(=O)OCC)C(CC(=O)OCC)C(=O)OCC (stereo not given) | 134% | 99.1% | 107% | 104% | 109% | 48.4% | 103% | 106% | 107% | 122% | 109% | 125% | 100% | 93.4% | 109% | 101% | 91.4% | 114% | –
4 | Nc1nc(Nc2ccccc2SSc2ccccc2Nc2nc(N)nc(-c3cccc(Cl)c3)n2)nc(-c2cccc(Cl)c2)n1 | 78.6% | 82.7% | 91.8% | 7.83% (active) | 89.9% | 105% | -24.8% (active) | 99.1% | 119% | 97% | 81.9% | 104% | 74.8% | 106% | 99.9% | 79.2% | 99.6% | 95.4% | 112%
5 | COc1ccc(NC(=O)c2ccccc2-c2ccccc2)c(C(N)=O)c1 | 53.7% | 70.2% | 58.7% | 45.3% | 17% | 57.3% | 46.5% | 28.5% | 9.95% (active) | 29.6% | 14.2% | 34.3% | 54.1% | – | 49.5% | 17.4% | -1.25% (active) | 18.2% | 49.7%
6 | COc1ccc(-n2cnc3cc(C(=O)N4CCCCC4)ccc32)cc1 | 95.5% | 95.3% | 102% | 91.4% | 101% | 95.3% | 103% | 100% | 105% | 111% | 99.4% | 97% | 96.4% | – | 105% | 97.9% | 98.1% | 101% | 101%
7 | CC(C)OP(=O)(OC(C)C)c1ncc(-c2ccc(C(F)(F)F)cc2)c(NC2CCCCCC2)n1 | -47.6% [33.3 µM] (active) | -50.3% [33.3 µM] (active) | -70% [33.3 µM] (active) | -27.1% [33.3 µM] (active) | -64.5% [33.3 µM] (active) | -93.7% [33.3 µM] (active) | -33.6% [33.3 µM] (active) | -67.6% [33.3 µM] (active) | -78% [33.3 µM] (active) | -81.2% [33.3 µM] (active) | -22.1% [33.3 µM] (active) | -85% [33.3 µM] (active) | -8.63% [33.3 µM] (active) | -85.7% [33.3 µM] (active) | -90.6% [33.3 µM] (active) | -85.6% [33.3 µM] (active) | – | -90.2% [33.3 µM] (active) | -41.1% [33.3 µM] (active)
8 | CC(=O)/C(=C/c1ccc(Cl)cc1)C(=O)c1ccccc1 | 88.6% | 107% | 101% | 95.5% | 99.7% | 62.5% | 94.8% | 93.9% | 111% | 99.6% | 61.8% | 103% | 96.1% | 100% | 82.8% | 60.2% | 101% | 86% | –
9 | Oc1c(N=Nc2nn[nH]n2)ccc2ccccc12 | 72.8% | 81.4% | 57.9% | 85.4% | 73% | 77.1% | 77.8% | 102% | 54% | 96.6% | 97.2% | 9.84% (active) | 60.4% | 87.4% | 93.8% | 65.4% | 95.3% | 62.1% | –
10 | N#Cc1c(NC(=O)c2ccco2)[n+]([O-])c2ccccc2[n+]1[O-] | 110% | 86.1% | 103% | 82.9% | 107% | 164% | 99.7% | 99.2% | 105% | 95.5% | 84.9% | 112% | 96.1% | 95.5% | 110% | 107% | 84.4% | 104% | 102%
11 | CCCCCCCCCCCCCCCCCC1=NC(C)(CO)CO1 (stereo not given) | 98.2% | 91.1% | 90.4% | 95.9% | 103% | 79.8% | 89.6% | 92.3% | 101% | 102% | 80.7% | 91.5% | 88.8% | 102% | 98.6% | 88.5% | 97.7% | 95.8% | –
12 | COC(=O)[C@H](Cc1cnc[nH]1)NC(=O)[C@@H](NC(=O)Nc1cc(C(F)(F)F)cc(C(F)(F)F)c1)C(C)C | -70.6% [100 µM] (active) | -44.1% [100 µM] (active) | -94.9% [100 µM] (active) | -92.5% [100 µM] (active) | -42.5% [100 µM] (active) | -96.7% [100 µM] (active) | -70.8% [100 µM] (active) | -90.7% [100 µM] (active) | -82.6% [100 µM] (active) | -100% [100 µM] (active) | -46% [100 µM] (active) | -94.4% [100 µM] (active) | -95.9% [100 µM] (active) | -89.3% [100 µM] (active) | -92.7% [100 µM] (active) | – | -95.7% [100 µM] (active) | -89% [100 µM] (active) | -87.6% [100 µM] (active)
13 | C1=C(Cc2ccccc2)n2cnc3ncnc(c32)S1 | 61.3% | 53.7% | 73% | 39.9% | 83.8% | 56.6% | 87.3% | 29.3% | 82% | 27.3% | 14.4% | 68% | 35.1% | – | 71.9% | 30% | 43.2% | 13.2% | 74.9%
14 | CC(NNC(=S)N1CCCCCC1)c1ccc2ccccc2n1 (stereo not given) | 60.9% | 45.3% | 27.2% | 42.7% | 12.5% | 65.7% | 13.9% | 40% | 20.1% | 36.2% | 18.2% | 29.1% | 41.6% | 58.3% | 39.7% | -10.9% (active) | 18.6% | 21% | –
15 | Cc1ccc(-c2c3c(N)nc(-c4ccncc4)nc3nc3c2c(C)nn3-c2ccccc2)cc1 | 56.4% | 44.9% | 70.3% | 15.5% | 28.5% | -7.02% (active) | 17.8% | 80.8% | 18.1% | 32.6% | 28.9% | -2.14% (active) | 21.4% | 45.6% | 37.8% | 95% | 11.3% | 44.3% | –
16 | FC(F)(F)c1ccc(-c2cnc(-c3nn[nH]n3)nc2NC2CCCCCC2)cc1 | 66% [50 µM] | 70.9% [50 µM] | 51.1% [50 µM] | 63.7% [50 µM] | 34.6% [50 µM] | -8.27% [50 µM] (active) | 81.1% [50 µM] | 49.8% [50 µM] | 95% [50 µM] | 64% [50 µM] | 20% [50 µM] | 69.5% [50 µM] | 64.1% [50 µM] | 88.7% [50 µM] | 47.8% [50 µM] | – | 64% [50 µM] | 53.2% [50 µM] | 81.6% [50 µM]
